This is an account of results in the supplement of paper PMC7411054.

Settings in all cases: treatment time: 24 h
For assay [1], the system named is A549-ACTB-RAB5A. In words: lowest phenotypically active concentration; higher = less potent. In short, it runs like this:
(§1)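 Live-cell features were measured per well and normalised to solvent control wells after fifteen gene-edited A549, HepG2 and WPMY1 reporter lines had been treated for 24 h at 0.3, 1, 3 or 9 µM in four wells each. A condition was deviating when ≥3 of 4 wells sat beyond the 95th percentile of control Euclidean distances. It was reproducible when the median replicate Pearson correlation exceeded the 95th percentile of non-replicates. Phenotypic activity demanded both.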

In assay [2] the test system is WPMY1-GM130-SQSTM1. Described as above. In short, it runs like this: as §1
Assay [3] has as its system A549-ACTB-RAB5A. In words: phenotypically active (imaging signature differs from DMSO and reproducible) at any of 0.3-9 uM (binary (1 = active, 0 = inactive)); higher = active. A digest of the protocol:
as §1

Assay [4] has as its system A549-CANX-COX4. The description is as above. A digest of the protocol:
as §1

Assay [5] deals with A549-GM130-SQSTM1. The assay is described as above. A digest of the protocol: as §1
Assay [6] concerns A549-TP53BP1-CLTA. The assay is described as above. In short, it runs like this:
as §1

Assay [7] deals with A549-TUBA1B-RELA. The assay is described as above. In short, it runs like this: as §1
Assay [8] relates to HepG2-ACTB-RAB5A. The description is as above. In short, it runs like this:
as §1

For assay [9], the system named is HepG2-CANX-COX4. Described as above. A digest of the protocol: as §1
For assay [10], the system named is HepG2-GM130-SQSTM1. The assay is described as above. A digest of the protocol:
as §1

Assay [11] concerns HepG2-TP53BP1-CLTA. The assay is described as above. A digest of the protocol:
as §1

Assay [12] has as its system HepG2-TUBA1B-RELA. The assay is described as above. In short, it runs like this: as §1
The test system of assay [13] is WPMY1-ACTB-RAB5A. Described as above. A digest of the protocol:
as §1

Assay [14] relates to WPMY1-CANX-COX4. The assay is described as above. A digest of the protocol: as §1
For assay [15], the system named is WPMY1-GM130-SQSTM1. The assay is described as above. A digest of the protocol:
as §1

Assay [16] concerns WPMY1-TP53BP1-CLTA. Described as above. A digest of the protocol: as §1
The subject of assay [17] is WPMY1-TUBA1B-RELA. The assay is described as above. A digest of the protocol:
as §1

The subject of assay [18] is HepG2-ACTB-RAB5A. In words: lowest phenotypically active concentration; higher = less potent. A digest of the protocol:
as §1

Assay [19] has as its system WPMY1-ACTB-RAB5A. Described as above. In short, it runs like this: as §1
For assay [20], the system named is A549-GM130-SQSTM1. The description is as above. In short, it runs like this: as §1

For the compound `COc1cc(C)c(/C=C/C(C)=C/C=C/C(C)=C/C(=O)O)c(C)c1C` [acitretin], the “lowest phenotypically active concentration” value in assay [1] and in [2] was 9 µM in each case. Further, the phenotypically active in assay [3] is 1 (active); in [4], 0 (inactive); in [5] it was 0 (inactive); in assay [6], 0 (inactive); in assay [7] it was 0 (inactive); in assay [8], 0 (inactive). Also, the phenotypically active in [9] is 0 (inactive); in [10], 0 (inactive); in assay [11], 0 (inactive); in assay [12], 0 (inactive); in [13] it was 0 (inactive); in [14], 1 (active). The figures for the phenotypically active in assay [15], in assay [16] and in [17] were 1 (active), 0 (inactive) and 0 (inactive), respectively.
In the case of `Cc1cc(C(C)Nc2ccccc2)c2nc(N3CCOCC3)cc(=O)n2c1` (stereo not drawn), the “lowest phenotypically active concentration” value in [1], in assay [18] and in assay [2] was 9 µM throughout. Besides, the phenotypically active is 1 (active) in [3]; 0 (inactive) in assay [4]; 0 (inactive) in [5]; 0 (inactive) in assay [6]; 0 (inactive) in assay [7]; 1 (active) in assay [8]. The phenotypically active in assay [9] is 0 (inactive); in assay [10], 0 (inactive); in assay [11], 0 (inactive); in assay [12], 0 (inactive); in assay [13], 0 (inactive); in assay [14], 1 (active). Moreover, the phenotypically active is 1 (active) in assay [15], 0 (inactive) in assay [16] and 0 (inactive) in [17].
For `Cc1cccc(-c2n[nH]cc2-c2ccc(F)c(-c3cnn(CCO)c3)c2)n1`, the “lowest phenotypically active concentration” value in [1], in [19] and in [2] was 9 µM each time. Besides, the phenotypically active in assay [3] was 1 (active); in assay [4], 0 (inactive); in [5] it was 0 (inactive); in assay [6], 0 (inactive); in assay [7], 0 (inactive); in assay [8], 0 (inactive). Also, the phenotypically active is 1 (active) in assay [9]; 0 (inactive) in assay [10]; 1 (active) in [11]; 0 (inactive) in assay [12]; 1 (active) in assay [13]; 1 (active) in [14]. Moreover, the phenotypically active in assay [15], in assay [16] and in [17] was 1 (active) throughout.
For the compound `Cn1c(=O)c2nc[nH]c2n(C)c1=O` [theophylline], in assay [20], the “lowest phenotypically active concentration” value was 9 µM. Besides, the phenotypically active is 0 (inactive) in assay [3]; 0 (inactive) in assay [4]; 1 (active) in assay [5]; 0 (inactive) in assay [6]; 0 (inactive) in assay [7]; 0 (inactive) in [8]. Further, the phenotypically active in [9], in assay [10], in assay [11], in assay [12], in [13] and in [14] was 0 (inactive) in each case. The phenotypically active in [15], in [16] and in assay [17] was 0 (inactive) in each case.
For the compound `CC(C)(C)c1cc(/C=C(\C#N)C(N)=S)cc(C(C)(C)C)c1O`, the “lowest phenotypically active concentration” value in [20] amounted to 3 µM; in [18], 9 µM; in [2], 9 µM. Also, the phenotypically active was 0 (inactive) in assay [3]; 1 (active) in assay [4]; 1 (active) in assay [5]; 1 (active) in [6]; 0 (inactive) in assay [7]; 1 (active) in [8]. In addition, the phenotypically active in [9] was 1 (active); in assay [10], 1 (active); in [11] it was 1 (active); in assay [12] it was 1 (active); in assay [13], 0 (inactive); in assay [14], 0 (inactive). Moreover, the values for the phenotypically active in assay [15], in [16] and in assay [17] were 1 (active), 1 (active) and 0 (inactive), respectively.
`Cc1c[nH]c2ncnc(-c3ccc(NC(=O)N(CCO)c4ccccc4)cc3)c12`: the “lowest phenotypically active concentration” value in [1] worked out at 9 µM. In addition, the phenotypically active in assay [3] is 1 (active); in assay [4] it was 0 (inactive); in assay [5], 0 (inactive); in assay [6], 0 (inactive); in assay [7], 0 (inactive); in assay [8] it was 0 (inactive). Moreover, the phenotypically active in assay [9], in [10], in assay [11], in assay [12], in [13] and in [14] was 0 (inactive) throughout. Besides, the phenotypically active in [15] was 0 (inactive); in assay [16] it was 0 (inactive); in assay [17], 1 (active).
